Laboratory results as given in PubChem BioAssay.
Values joined by “and” are separate entries in the source; they are usually repeats but may differ in a detail not shown here. Equal values may be shown once. The source holds several records for some structures; these can differ, active in one and inactive in another. Active and inactive are the calls of the source.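 The calls were made as follows, unless noted: active = thallium flux through the channel raised or lowered by more than 3 SD from vehicle-only wells, actives on both sides; inactive = the rest.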

Assays:
[1] = stimulators of nuclear beta-catenin in C2C12, primary screen, imaging, WNT3A-conditioned medium, mouse C2C12, NPC library (AID 1117326; in the data active = nuclear beta-catenin stimulation mostly above about 4.2%, no sharp cut-off; inactive = mostly below about 10%); conditions: stronger effect = higher value
[2] = stimulators of insulin release from INS-1E, primary screen, cell-based, 5 mM glucose, NPC library (AID 1117329;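 active = compound raises insulin release from rat beta cells at 5 mM glucose, no numeric limit stated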); conditions: rat INS-1E insulin secretion, at 10 µM, stronger effect = higher value
[3] = growth inhibition of GSK3B-pretreated HCT116 cells – cell-based, CellTiter-Glo, 0.2 to 20 µM (AID 1117336;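 active = compounds lowering colon cancer cell viability after pretreatment blocking the GSK3B kinase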); conditions: HCT116 viability after GSK3B inhibitor, at 20 µM, stronger effect = higher value
[4] = inhibition of endothelial tube formation, primary screen, imaging, VEGF stimulated, CD31 staining, tube area, NPC library (AID 1117340;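 active = compound that reduces growth-factor-driven endothelial tube area in a mixed cell culture, no cutoff stated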); conditions: VEGF-stimulated ADSC/ECFC co-culture, at 10 µM, stronger effect = higher value
[5] = glucagon-like peptide 1 release enhancers, primary assay, NCI-H716 cell line, NPC library (AID 1117341;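 active = compound raises GLP1 secretion from the human gut endocrine cells, with no numeric limit stated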); conditions: NCI-H716 cells, at 10 µM, stronger effect = higher value
[6] = HCT116 colon cancer cell growth inhibition, primary screen, CellTiter-Glo luminescence, NPC library (AID 1117342;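 active = compounds that lower survival of HCT116 colon cancer cells in the luminescence readout, no numeric limit stated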); conditions: at 20 µM (top of the series)
[7] = CellTiter-Glo luminescent readout of SW480 viability loss, NPC library primary (AID 1117343;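 active = compounds that lower viability of the colon cancer cells in the luminescence readout, with no numeric limit stated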); conditions: CellTiter-Glo luminescence; at 20 µM (top of the series)
[8] = decreased DLD-1 cellular survival, CellTiter-Glo luminescent readout, NPC compound collection, primary HTS (AID 1117346;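 active = compounds that lower survival of DLD-1 colon cancer cells in the luminescence readout, no cutoff given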); conditions: DLD-1 viability, CellTiter-Glo luminescence; at 20 µM (top of the series)
[9] = sensitizers of A549 cells to miR-34 induction, primary screen, imaging, A549 dox-inducible miR-34, nuclei and caspase counts (AID 1347080;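 active = compounds whose cell count with miR-34 switched on is under 0.7 times the count with it off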); conditions: A549 miR-34 inducible, Hoechst nuclei count, 48 h
[10] = target: NAD(+) hydrolase SARM1 (Homo sapiens) (UniProt Q6SZW1); test: SARM1 TIR NADase inhibitors, cell lysate, NAD-Glo luminescence (AID 1508614;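 active = compound whose remaining NAD level is above about 45 nM, limit read from the data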;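 also: higher remaining NAD means stronger inhibition of SARM1 NADase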); conditions: SAM-TIR HEK293T lysate NADase, at 1 µM, stronger effect = higher value
Chain of NAD(+) hydrolase SARM1 (Homo sapiens) (Q6SZW1 whole entry, looked up, the tested form may be a part): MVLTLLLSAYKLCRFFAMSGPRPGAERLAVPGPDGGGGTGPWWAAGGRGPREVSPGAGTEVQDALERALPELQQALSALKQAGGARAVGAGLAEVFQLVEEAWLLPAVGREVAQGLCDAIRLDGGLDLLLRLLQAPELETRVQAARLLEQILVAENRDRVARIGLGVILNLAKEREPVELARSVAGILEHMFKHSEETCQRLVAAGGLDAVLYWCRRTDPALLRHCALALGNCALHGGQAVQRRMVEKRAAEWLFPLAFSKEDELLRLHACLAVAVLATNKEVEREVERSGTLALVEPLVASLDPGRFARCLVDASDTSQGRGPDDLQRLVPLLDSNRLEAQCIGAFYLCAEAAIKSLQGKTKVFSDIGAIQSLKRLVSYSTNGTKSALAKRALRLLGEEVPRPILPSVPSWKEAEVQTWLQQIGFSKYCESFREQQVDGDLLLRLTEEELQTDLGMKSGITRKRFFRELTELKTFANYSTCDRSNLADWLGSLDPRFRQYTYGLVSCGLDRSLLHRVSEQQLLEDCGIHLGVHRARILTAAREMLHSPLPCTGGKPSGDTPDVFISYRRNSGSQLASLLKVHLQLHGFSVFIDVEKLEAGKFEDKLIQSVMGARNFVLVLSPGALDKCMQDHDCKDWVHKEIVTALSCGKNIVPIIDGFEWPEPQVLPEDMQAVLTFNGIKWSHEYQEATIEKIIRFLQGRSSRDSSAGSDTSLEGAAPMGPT

[11] = target: Mitogen-activated protein kinase 7 (Homo sapiens) (UniProt Q13164); test: ERK5 transactivation activators in reporter cells, primary screen, cell-based, HTS (AID 1508626;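 active = luciferase signal above three times the same-plate solvent-only control wells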;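 also: luciferase driven by Gal4-ERK5 fusion binding five Gal4 sites before minimal TATA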); conditions: HeLa Gal4-ERK5 transactivation, 18 h, at 5 µM, stronger effect = higher value
Chain of Mitogen-activated protein kinase 7 (Homo sapiens) (Q13164 whole entry, looked up, the tested form may be a part): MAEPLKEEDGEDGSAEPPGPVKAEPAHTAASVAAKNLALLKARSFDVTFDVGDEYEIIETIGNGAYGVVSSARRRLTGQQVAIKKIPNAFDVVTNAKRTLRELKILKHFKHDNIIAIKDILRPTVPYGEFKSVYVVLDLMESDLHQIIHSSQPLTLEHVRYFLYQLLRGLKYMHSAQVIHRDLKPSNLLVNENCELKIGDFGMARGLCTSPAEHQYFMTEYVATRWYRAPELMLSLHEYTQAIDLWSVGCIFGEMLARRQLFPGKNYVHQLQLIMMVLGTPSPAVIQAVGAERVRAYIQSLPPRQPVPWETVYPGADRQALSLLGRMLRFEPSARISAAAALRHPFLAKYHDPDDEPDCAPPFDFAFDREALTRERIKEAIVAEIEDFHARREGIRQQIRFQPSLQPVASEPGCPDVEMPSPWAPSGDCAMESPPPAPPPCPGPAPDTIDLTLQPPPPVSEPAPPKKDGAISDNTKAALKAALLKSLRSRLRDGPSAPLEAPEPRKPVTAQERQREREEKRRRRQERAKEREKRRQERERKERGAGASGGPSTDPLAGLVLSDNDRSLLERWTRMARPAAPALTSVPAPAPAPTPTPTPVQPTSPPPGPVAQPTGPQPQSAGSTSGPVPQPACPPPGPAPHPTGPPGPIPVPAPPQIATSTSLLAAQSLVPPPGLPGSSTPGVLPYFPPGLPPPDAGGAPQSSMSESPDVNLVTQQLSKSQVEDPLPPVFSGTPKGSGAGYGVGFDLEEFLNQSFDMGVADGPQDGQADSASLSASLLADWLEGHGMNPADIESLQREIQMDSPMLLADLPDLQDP

[12] = target: 6-phosphogluconate dehydrogenase, decarboxylating (Homo sapiens) (UniProt P52209); test: 6PGD enzyme inhibitors, primary screen, biochemical, human, recombinant enzyme, NADPH absorbance (AID 1159550;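 active = at least 20% inhibition of 6-phosphogluconate dehydrogenase activity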); conditions: recombinant 6PGD, NADPH absorbance 341 nm; at 10 µM; stronger effect = higher value
Chain of 6-phosphogluconate dehydrogenase, decarboxylating (Homo sapiens) (P52209 whole entry, looked up): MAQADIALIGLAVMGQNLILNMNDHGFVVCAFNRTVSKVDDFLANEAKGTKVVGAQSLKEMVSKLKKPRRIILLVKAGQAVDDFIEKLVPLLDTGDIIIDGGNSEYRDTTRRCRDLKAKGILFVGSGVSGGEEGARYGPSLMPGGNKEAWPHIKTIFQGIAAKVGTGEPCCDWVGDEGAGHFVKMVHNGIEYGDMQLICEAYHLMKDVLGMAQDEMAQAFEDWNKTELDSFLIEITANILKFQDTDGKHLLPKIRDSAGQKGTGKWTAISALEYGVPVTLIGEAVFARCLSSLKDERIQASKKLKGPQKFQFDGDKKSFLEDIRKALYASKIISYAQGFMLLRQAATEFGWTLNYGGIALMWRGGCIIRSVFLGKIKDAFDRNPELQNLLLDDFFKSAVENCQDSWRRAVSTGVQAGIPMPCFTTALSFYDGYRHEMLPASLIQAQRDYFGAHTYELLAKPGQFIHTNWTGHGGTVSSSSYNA

[13] = differential killing of epithelial or mesenchymal cells, primary screen, imaging, PC-3E GFP, TEM4-18 mCherry, co-culture (AID 1345086;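 active = compounds killing one labelled cell type while sparing the other, by normalised counts and ratio limits, not self-fluorescent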;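 as to all read-outs here: cells exposed to compound for 72 h before imaging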;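 as to red/green cell ratio (normalised): normalised mesenchymal count divided by normalised epithelial count so high means epithelial killing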); conditions: imaging cell counts, at 1 µM; for red/green cell ratio (normalised): actives lie on both sides, counts scaled to control wells, 1 = unselective
[14] = survival rescue of mitochondrial mutant cells in low glucose, primary screen, MELAS cybrids, Rieske KO mouse fibroblasts, CellTiter-Glo (AID 1508586;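 active = mean z-score across replicates of 1.96 or higher in either the MELAS or the Rieske mutant cell line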;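 also: z relative to plate mean and SD of compound and empty wells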)
[15] = tested on: Hepatitis C virus NS3 helicase; test: HCV NS3 helicase inhibitors, primary screen, biochemical, fluorescence polarization, NIH Clinical Collection (AID 743270; call rule not given here); conditions: NS3 helicase binding to Cy5-dT15 DNA, stronger effect = higher value, concentration not given here
[16] = target: Single-stranded DNA-binding protein (Escherichia coli (strain K12)) (UniProt P0AGE0); test: E. coli SSB displacement from DNA, counter-screen for HCV NS3 helicase inhibitor project, biochemical, fluorescence polarization, NIH Clinical Collection (AID 743271; in the data active = inhibition above about 28%); conditions: stronger effect = higher value, concentration not given here
[17] = fluorescence interference in NS3h assay format, artefact control for HCV NS3 helicase inhibitor project, biochemical, NIH Clinical Collection (AID 743272; call rule not given here;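 also: HCV NS3 helicase with a Cy5 labelled single stranded DNA probe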); conditions: fluorescence interference counterscreen, stronger effect = lower value
F380Y = test: modulators of BK channel variants, profiling panel, selectivity assay, cell-based, U2OS BacMam, thallium flux, beta subunits (AID 1259406); conditions: at 30 µM;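 also: initial slope of Thallos dye fluorescence rise after thallium is added; log ratio against the mean of 0.3% DMSO vehicle wells on the same plate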
F380Y/beta2Delta = test: as above; conditions: at 30 µM
[18] = target: Calcium-activated potassium channel subunit alpha-1 (Homo sapiens) + Leucine-rich repeat-containing protein 26 (Homo sapiens) (UniProt Q12791+Q2I0M4); test: as above; conditions: F380Y/Slo1WT/gamma1, at 30 µM
Chain of Calcium-activated potassium channel subunit alpha-1 (Homo sapiens) + Leucine-rich repeat-containing protein 26 (Homo sapiens) (Q2I0M4 whole entry, looked up, one chain of several): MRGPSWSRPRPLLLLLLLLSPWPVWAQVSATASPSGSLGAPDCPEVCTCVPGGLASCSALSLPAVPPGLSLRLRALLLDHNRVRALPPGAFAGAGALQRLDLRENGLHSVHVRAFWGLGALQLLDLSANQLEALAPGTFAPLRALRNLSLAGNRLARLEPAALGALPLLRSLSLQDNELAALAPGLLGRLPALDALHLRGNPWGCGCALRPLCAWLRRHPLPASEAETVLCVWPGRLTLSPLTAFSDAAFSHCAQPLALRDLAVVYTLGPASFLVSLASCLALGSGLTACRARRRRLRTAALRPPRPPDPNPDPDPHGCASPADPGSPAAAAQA

[19] = stronger effect = lower value, cell number ratio, induced over uninduced
[20] = measured here: relative caspase fold change +Dox/-Dox
[21] = measured here: total cells with miR-34 induction, stronger effect = lower value
[22] = measured here: total cells without miR-34 induction
[23] = measured here: epithelial PC-3E GFP cell survival
[24] = measured here: mesenchymal TEM4-18 mCherry cell survival
[25] = MELAS cybrid survival, CellTiter-Glo 48 h, stronger effect = higher value
[26] = Rieske KO mouse fibroblast survival, CellTiter-Glo 72 h

CC[C@]1(O)C[C@@H]2CN(CCc3c([nH]c4ccccc34)[C@@](C(=O)OC)(c3cc4c(cc3OC)N(C)[C@H]3[C@@](O)(C(=O)OC)[C@H](OC(C)=O)[C@]5(CC)C=CCN6CC[C@]43[C@@H]65)C2)C1
nuclear beta-catenin stimulation ([1]; at 10 µM): 78.2% (active) and 46.4% (active)
nuclear beta-catenin stimulation ([1]; stimulation, at 2 µM): 49.7% and 61.6%
insulin secretion stimulation [2]: 5.8% (inactive) and 3.65% (inactive)
viability decrease [3]: 84.6% (active) and 97.7% (active)
tube area decrease [4]: 108% (active) and 104% (active)
GLP1 secretion stimulation [5]: -1.3% (inactive) and 5.9% (inactive)
inhibition of viability [6]: 79.8% (active) and 74.2% (active)
viability decrease (inhibition) [7]: 89.7% (active) and 76.2% (active)
viability decrease (inhibition) [8]: 84.7% (active) and 75.3% (active)
fold change [9, 19]: 1.08 (inactive)
fold change [9, 20]: 0.797
cell count [9, 21]: 794
cell count [9, 22]: 738
remaining NAD [10]: 10 nM (inactive)
luciferase signal [11]: 72 AU (inactive)

O=C1N=C(O)CN1/N=C/c1ccc(-c2ccc([N+](=O)[O-])cc2)o1
nuclear beta-catenin stimulation ([1]; at 10 µM): 4.1% (inactive)
nuclear beta-catenin stimulation ([1]; stimulation, at 2 µM): 4.2%
insulin secretion stimulation [2]: 2.6% (inactive)
viability decrease [3]: 9.2% (inactive)
tube area decrease [4]: -8.8% (inactive)
GLP1 secretion stimulation [5]: 1.9% (inactive)
inhibition of viability [6]: 20.3% (active)
viability decrease (inhibition) [7]: -30.5% (inactive)
viability decrease (inhibition) [8]: 5% (inactive)
inhibition [12]: 13.4% (inactive)
red/green cell ratio (normalised) [13]: 1.07 (inactive)
normalised cell number [13, 23]: 1.02
normalised cell number [13, 24]: 1.1
z-score [14, 25]: 0.073 (inactive)
z-score [14, 26]: 0.247
remaining NAD [10]: 10 nM (inactive)
luciferase signal [11]: 156 AU (inactive)

CC1(C)O[C@@H]2C[C@H]3[C@@H]4CCC5=CC(=O)C=C[C@]5(C)[C@@]4(F)[C@@H](O)C[C@]3(C)[C@]2(C(=O)CO)O1
inhibition [15]: -0.45% (inactive)
inhibition [16]: 4.1% (inactive)
fluorescence ratio [17]: 0.99 (inactive)
nuclear beta-catenin stimulation ([1]; at 10 µM): -0.5% (inactive)
nuclear beta-catenin stimulation ([1]; stimulation, at 2 µM): 3.8%
insulin secretion stimulation [2]: 3.4% (inactive)
viability decrease [3]: 21.8% (inactive)
tube area decrease [4]: 0.2% (inactive)
GLP1 secretion stimulation [5]: -1% (inactive)
inhibition of viability [6]: 8.4% (inactive)
viability decrease (inhibition) [7]: 34.9% (inactive)
viability decrease (inhibition) [8]: -6.5% (inactive)
inhibition [12]: 10.8% (inactive)
fold change [9, 19]: 0.992 (inactive)
fold change [9, 20]: 0.777
cell count [9, 21]: 7390
cell count [9, 22]: 7450
remaining NAD [10]: 10 nM (inactive)
luciferase signal [11]: 36 AU (inactive)
log fold change Tl+ flux (F380Y): 0.0424 (inactive)
log fold change Tl+ flux (F380Y/beta2Delta): -0.014 (inactive)
log fold change Tl+ flux [18]: 0.106 (active)

CCN(CC)C(=S)SSC(=S)N(CC)CC
inhibition [15]: -1.19% (inactive)
inhibition [16]: -1.64% (inactive)
fluorescence ratio [17]: 0.99 (inactive)
nuclear beta-catenin stimulation ([1]; at 10 µM): 5.4% (inactive)
nuclear beta-catenin stimulation ([1]; stimulation, at 2 µM): 2.3%
insulin secretion stimulation [2]: 4.8% (inactive)
viability decrease [3]: 9.9% (inactive)
tube area decrease [4]: 35.6% (inactive)
GLP1 secretion stimulation [5]: 6.3% (inactive)
inhibition of viability [6]: 18.6% (inactive)
viability decrease (inhibition) [7]: 39.4% (inactive)
viability decrease (inhibition) [8]: 30.8% (inactive)
inhibition [12]: 1.47% (inactive)
red/green cell ratio (normalised) [13]: 0.63 (inactive)
normalised cell number [13, 23]: 0.27
normalised cell number [13, 24]: 0.17
z-score [14, 25]: -0.351 (inactive) and 0.325 and -1.17
z-score [14, 26]: -4.19 and 10.8 and 3.81
remaining NAD [10]: 10 nM (inactive)
luciferase signal [11]: 16 AU (inactive)
log fold change Tl+ flux (F380Y): -0.0143 (inactive)
log fold change Tl+ flux (F380Y/beta2Delta): 0.0251 (inactive)
log fold change Tl+ flux [18]: 0.093 (active)

OCCN(CCO)c1nc(N2CCCCC2)c2nc(N(CCO)CCO)nc(N3CCCCC3)c2n1
inhibition [15]: 2.27% (inactive)
inhibition [16]: 5.62% (inactive)
fluorescence ratio [17]: 0.85 (inactive)
nuclear beta-catenin stimulation ([1]; at 10 µM): 0.7% (inactive)
nuclear beta-catenin stimulation ([1]; stimulation, at 2 µM): 1.8%
insulin secretion stimulation [2]: 0.7% (inactive)
viability decrease [3]: 20.5% (inactive)
tube area decrease [4]: 8.6% (inactive)
GLP1 secretion stimulation [5]: 8% (inactive)
inhibition of viability [6]: 61.4% (active)
viability decrease (inhibition) [7]: 41.1% (inactive)
viability decrease (inhibition) [8]: 4.3% (inactive)
inhibition [12]: 11% (inactive)
red/green cell ratio (normalised) [13]: 1.08 (inactive)
normalised cell number [13, 23]: 1.13
normalised cell number [13, 24]: 1.22
z-score [14, 25]: -0.622 (inactive) and 4.01 (active) and 2.55 (active)
z-score [14, 26]: -0.0206 and -0.634 and 4.9
remaining NAD [10]: 10 nM (inactive)
luciferase signal [11]: 136 AU (inactive)

COc1cc2nc(N3CCN(C(=O)c4ccco4)CC3)nc(N)c2cc1OC
nuclear beta-catenin stimulation ([1]; at 10 µM): 47.5% (active)
nuclear beta-catenin stimulation ([1]; stimulation, at 2 µM): 7.8%
insulin secretion stimulation [2]: 0.2% (inactive)
viability decrease [3]: 80.9% (active)
tube area decrease [4]: -2.7% (inactive)
GLP1 secretion stimulation [5]: 9.5% (inactive)
inhibition of viability [6]: 46.9% (inactive)
viability decrease (inhibition) [7]: 120% (active)
viability decrease (inhibition) [8]: 78.7% (active)
inhibition [12]: 8.49% (inactive)
red/green cell ratio (normalised) [13]: 1.27 (inactive)
normalised cell number [13, 23]: 0.98
normalised cell number [13, 24]: 1.25
z-score [14, 25]: 1.14 and 0.169 (inactive)
z-score [14, 26]: 2.19 and 0.838
remaining NAD [10]: 10 nM (inactive)
luciferase signal [11]: 128 AU (inactive)
log fold change Tl+ flux (F380Y): 0.00597 (inactive)
log fold change Tl+ flux (F380Y/beta2Delta): -0.00919 (inactive)
log fold change Tl+ flux [18]: 0.00974 (inactive)

CNC(=O)Oc1ccc2c(c1)[C@]1(C)CCN(C)[C@@H]1N2C
nuclear beta-catenin stimulation ([1]; at 10 µM): -0.4% (inactive)
nuclear beta-catenin stimulation ([1]; stimulation, at 2 µM): 0%
insulin secretion stimulation [2]: 5% (inactive)
viability decrease [3]: 5% (inactive)
tube area decrease [4]: -23.5% (inactive)
GLP1 secretion stimulation [5]: 3.8% (inactive)
inhibition of viability [6]: 23.3% (inactive)
viability decrease (inhibition) [7]: 38.9% (inactive)
viability decrease (inhibition) [8]: 0.2% (inactive)
inhibition [12]: -7.09% (inactive) and -14.3% (inactive) and -6.98% (inactive)
red/green cell ratio (normalised) [13]: 0.96 (inactive)
normalised cell number [13, 23]: 1.03
normalised cell number [13, 24]: 1
z-score [14, 25]: -0.485 (inactive) and 0.886 (inactive)
z-score [14, 26]: -0.245 and 0.787
remaining NAD [10]: 10 nM (inactive)
luciferase signal [11]: 40 AU (inactive)

CC(=O)OCC(=O)[C@@]12OC(C)(C)O[C@@H]1C[C@H]1[C@@H]3C[C@H](F)C4=CC(=O)C=C[C@]4(C)[C@@]3(F)[C@@H](O)C[C@@]12C
inhibition [15]: 4.09% (inactive)
inhibition [16]: -1.24% (inactive)
fluorescence ratio [17]: 1.01 (inactive)
nuclear beta-catenin stimulation ([1]; at 10 µM): 1.1% (inactive)
nuclear beta-catenin stimulation ([1]; stimulation, at 2 µM): 2.1%
insulin secretion stimulation [2]: 0.2% (inactive)
viability decrease [3]: -25.9% (inactive)
tube area decrease [4]: 30.9% (inactive)
GLP1 secretion stimulation [5]: 0.7% (inactive)
inhibition of viability [6]: 20.4% (inactive)
viability decrease (inhibition) [7]: -2.3% (inactive)
viability decrease (inhibition) [8]: -3.8% (inactive)
inhibition [12]: -0.585% (inactive)
fold change [9, 19]: 0.945 (inactive) and 0.813 (inactive)
fold change [9, 20]: 2.11 and 1.02
cell count [9, 21]: 7270 and 6260
cell count [9, 22]: 7700 and 7690
z-score [14, 25]: 0.454 (inactive)
z-score [14, 26]: 1.02
remaining NAD [10]: 10 nM (inactive)
luciferase signal [11]: 260 AU (active)
log fold change Tl+ flux (F380Y): 0.00343 (inactive)
log fold change Tl+ flux (F380Y/beta2Delta): -0.00446 (inactive)
log fold change Tl+ flux [18]: 0.00932 (inactive)
